Source: PubChem BioAssay
Compounds with a hit are over-represented: about 1.7% of the library has one in this group of screens.
Vc quorum ag = inducers of Vibrio cholerae quorum light production without autoinducers, primary screen, BH1578 luxS cqsA deficient, single point. V. cholerae BH1578 lux reporter, luminescence, 6 h. activation, % at 18.7 µM. 350,000 compounds, 0.16% hits; in the data active means activation mostly above about 9.7%, no sharp cut-off
DUSP3 inh = VHR1 phosphatase inhibitors, primary screen, biochemical, absorbance, uHTS | Dual specificity protein phosphatase 3 (Homo sapiens), P51452 | recombinant VHR phosphatase, pNPP absorbance | inhibition, % at 13.3 µM | 290,000 compounds, 0.52% hits | AID 1654, 2009; in the data active means inhibition above about 50%
Target sequence (P51452 whole entry, looked up): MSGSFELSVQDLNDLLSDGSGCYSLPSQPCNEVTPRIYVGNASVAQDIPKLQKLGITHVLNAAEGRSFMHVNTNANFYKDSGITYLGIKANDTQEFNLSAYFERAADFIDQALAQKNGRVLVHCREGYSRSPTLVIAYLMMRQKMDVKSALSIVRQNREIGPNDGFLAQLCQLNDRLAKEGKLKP
PfHsp40 rescue = rescue of yeast from PfHsp40 toxicity, primary screen, S. cerevisiae, ATP luminescence | growth rescue, % at 12.5 µM | S. cerevisiae expressing PfHsp40, growth rescue | 340,000 compounds, 0.68% hits; in the data active means growth rescue above about 28%, passing the limit was not always enough;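 further: yeast W303a lacking pdr1 and pdr3 grown in galactose medium; growth measured after three days at 30 °C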
MazEF act = activators of E. coli MazEF toxin-antitoxin RNase, primary screen, biochemical, fluorescence, uHTS. Endoribonuclease toxin MazF (Escherichia coli (strain K12)), P0AE70. FAM/BHQ RNA-DNA oligo cleavage fluorescence, 5 h. activation, % at 20 µM. 350,000 compounds, 0.32% hits; in the data active means activation above about 50%
Target sequence (P0AE70 whole entry, looked up): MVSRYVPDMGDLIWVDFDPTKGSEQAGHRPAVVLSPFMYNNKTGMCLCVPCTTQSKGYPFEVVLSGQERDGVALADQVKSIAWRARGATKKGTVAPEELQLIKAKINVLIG
SARS 3CLpro inh = SARS-CoV 3CLpro protease inhibitors, primary screen, biochemical, quenched FRET; Replicase polyprotein 1ab (Severe acute respiratory syndrome coronavirus), P0C6X7; recombinant SARS-CoV 3CLpro, quenched FRET peptide cleavage; inhibition, % at 6 µM; 290,000 compounds, 0.14% hits; AID 1706, 2009; in the data active means inhibition above about 12%
BJeLR lethal = MLPCN primary cell-based screen for lethality selective to Ras in HRASV12 cells | BJeLR (HRASV12) viability, CellTiter-Glo ATP luminescence, 48 h | 300,000 compounds, 0.17% hits | inhibition, % (test concentration not listed); in the data active means inhibition above about 50%
Large screens that a line does not name were inactive.

CCCc1ccc(C(C)NC(=S)NC2CCCCC2)cc1 (configuration not stated)	PfHsp40 rescue 159.4
CC(=O)c1ccc(OCc2cc(C(=O)N(C)CC3COc4ccccc4O3)no2)cc1 (configuration not stated)	none (no result: DUSP3 inh, PfHsp40 rescue, SARS 3CLpro inh, BJeLR lethal)
Cc1nn(C(C)C(=O)NC2C(=O)N3C(C(=O)O)=C(CSc4nnnn4C)CSC23)cc1Cl (configuration not stated)	Vc quorum ag 25
CC(=O)c1ccc(OCc2cc(C(=O)N3CCC[C@H]3CO)no2)cc1	DUSP3 inh 59.8
CC(C)c1nnc(N2C(=O)C(O)=C(C(=O)c3cccs3)C2c2ccccc2)s1 (configuration not stated)	MazEF act 172 (no result: Vc quorum ag)
Cc1ccc(C)c(OCCn2cc(/C=C(\C#N)C(=O)NCc3cccs3)c3ccccc32)c1	none
ON=C1c2ccccc2-c2cc(Br)ccc21	none (no result: DUSP3 inh, SARS 3CLpro inh, BJeLR lethal)
CCOC(=O)Nc1ccc2c(c1)C(=NNC(N)=S)c1ccccc1-2	none (no result: DUSP3 inh, SARS 3CLpro inh, BJeLR lethal)
c1cc(-c2ccc(CN3CCOCC3)cc2)n2ccnc2c1	none (no result: DUSP3 inh, PfHsp40 rescue, MazEF act, SARS 3CLpro inh, BJeLR lethal)
O=C(O)c1cc(NCc2c(F)cccc2Cl)ccc1N1CCOCC1	PfHsp40 rescue 105
CCOc1ccc(CN2CCNC(=O)C2CC(=O)NCc2ccccn2)cc1 (configuration not stated)	DUSP3 inh 54
CC(=O)Oc1ccc(C(=O)O)cc1OC(C)=O	none
COc1ccc(/C=C/c2cc(-c3ccc(C)cc3)o[n+]2C)cc1	BJeLR lethal 63
O=C(Nc1ccc(F)cc1)Nc1ccccc1F	DUSP3 inh 56
Cc1ccc2nc(SCC(=O)Nc3cccc(Cl)c3)nc(=O)n2c1	none (no result: DUSP3 inh, SARS 3CLpro inh)
CCCn1c(C(CO)Nc2nc(C)cs2)nc2ccccc21 (configuration not stated)	DUSP3 inh 59.3
CC(C)(OC(=O)c1ccc(C#N)cc1)c1cc2ccccc2c(=O)o1	none (no result: DUSP3 inh, SARS 3CLpro inh, BJeLR lethal)
Cc1cccc(OCc2nc(C#N)c(NCc3ccc4c(c3)OCO4)o2)c1	PfHsp40 rescue 29
Cc1ccc(CNC(=O)CCC(=O)Nc2nnc(C(C)C)s2)cc1	none
O=C(CNC(=O)c1ccc(Br)o1)NCc1ccc(Cl)cc1Cl	PfHsp40 rescue 52
O=C(CCCCCCC(=O)Nc1ccccc1)NO	BJeLR lethal 72.4 (no result: DUSP3 inh, SARS 3CLpro inh)
CCCCCC/C=N/Nc1nnc(Cc2ccc(OC)c(OC)c2)c(=O)[nH]1	none
O=C(/C=C/c1ccc([N+](=O)[O-])cc1)NCc1cccnc1	none
C/C(=N/NC(=O)c1nnn(-c2nonc2N)c1COc1ccccc1)c1ccccc1Cl	DUSP3 inh 57.0
CCOC(=O)C1CCCN(C(=O)c2cccc(OC(F)(F)F)c2)CC1 (configuration not stated)	none (no result: DUSP3 inh, PfHsp40 rescue, MazEF act, SARS 3CLpro inh, BJeLR lethal)
CCCCN1C(=O)C(NC(C)=O)c2cc(Br)ccc21 (configuration not stated)	none
COc1ccc(OC)c(/C=C/c2[nH]c(=O)[nH]c(=O)c2[N+](=O)[O-])c1	none
COc1cccc(CNC(=S)Nc2ccc3c(c2)c(=O)n(C)n3C)c1	none (no result: DUSP3 inh, PfHsp40 rescue, MazEF act, SARS 3CLpro inh, BJeLR lethal)
CC(C)c1ccc(NC2CCCN(C(=O)c3ccccc3-c3ncc[nH]3)C2)cc1 (configuration not stated)	DUSP3 inh 57
CCc1ccc(-c2cc(C(=O)N/N=C/c3ccccn3)[nH]n2)cc1	none
C[C@@]12C(=O)N(CC3CCCO3)CC(=O)N1[C@H]1c3ccccc3OC[C@@H]1[C@@H]2c1ccccc1 (some centres not stated)	none (no result: DUSP3 inh, SARS 3CLpro inh, BJeLR lethal)
Cc1c(NS(=O)(=O)c2cc(C(=O)N3CCCC(C)C3)ccc2Cl)c(=O)n(-c2ccccc2)n1C (configuration not stated)	none (no result: DUSP3 inh, SARS 3CLpro inh, BJeLR lethal)
CC(C)Cc1ccc(-c2cc3nc(NCC4CC4)ccn3n2)cc1	none (no result: DUSP3 inh, PfHsp40 rescue, MazEF act, SARS 3CLpro inh, BJeLR lethal)
